Laboratory results: PubChem BioAssay AID1159580 (chemical genetic matrix, 2015)
Screen size: about 5,500 compounds; about 2,000 (36%) were called active. About 18% were inconclusive and are not listed. Rule as the data show it: active = normalized growth mostly below about 0.91 (no sharp cut-off); inconclusive = no clear call, values can overlap the other calls; inactive = mostly above about 0.92. The list shows a part of the results.

Experiment: chemical genetic growth profiling, strain panel (AID 1159580);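 also: tested at 20 µM; growth read once vehicle control cultures reached saturation at 30 °C; 1 = growth at the plate median or of vehicle wells; lower values mean less growth of the strain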
Conditions: growth OD

Measured: normalized growth

S=c1nc[nH]c2nc[nH]c12
inactive: S. cerevisiae deletion strains, locus YJR075W, strain HOC1, stronger effect = lower value 0.996 | S. cerevisiae deletion strains, locus YKL009W, strain mrt4, stronger effect = lower value 0.987 | S. cerevisiae deletion strains, locus YKL068W, stronger effect = lower value 0.983 | S. cerevisiae deletion strains, locus YKL085W, strain MDH1 (second series), stronger effect = lower value 0.966 | S. cerevisiae deletion strains, locus YKL085W, strain MDH1, stronger effect = lower value 0.966 | S. cerevisiae deletion strains, locus YKL160W, strain elf1, stronger effect = lower value 1.04 | S. cerevisiae deletion strains, locus YKR001C, strain vps1, stronger effect = lower value 0.99 | S. cerevisiae deletion strains, locus YKR026C, strain gcn3, stronger effect = lower value 1.01 | S. cerevisiae deletion strains, locus YKR091W, strain srl3, stronger effect = lower value 0.996 | S. cerevisiae deletion strains, locus YLL001W, strain dnm1, stronger effect = lower value 1.01 | S. cerevisiae deletion strains, locus YLL026W, stronger effect = lower value 1.01 | S. cerevisiae deletion strains, locus YLL041C, strain sdh2, stronger effect = lower value 0.989 | S. cerevisiae deletion strains, locus YLR027C, strain aat2, stronger effect = lower value 1.02 | S. cerevisiae deletion strains, locus YLR039C, strain RIC1, stronger effect = lower value 1 | S. cerevisiae deletion strains, locus YLR058C, strain SHM2, stronger effect = lower value 0.982 | S. cerevisiae deletion strains, locus YLR102C, strain apc9, stronger effect = lower value 0.978 | S. cerevisiae deletion strains, locus YLR113W, strain HOG1, stronger effect = lower value 1 | S. cerevisiae deletion strains, locus YLR221C, strain rsa3, stronger effect = lower value 1.01 | S. cerevisiae deletion strains, locus YLR258W, strain gsy2, stronger effect = lower value 1.01 | S. cerevisiae deletion strains, locus YLR262C, strain YPT6 (second series), stronger effect = lower value 1.03 | S. cerevisiae deletion strains, locus YLR262C, strain YPT6, stronger effect = lower value 0.959 | S. cerevisiae deletion strains, locus YLR268W, strain sec22, stronger effect = lower value 1 | S. cerevisiae deletion strains, locus YLR320W, strain mms22, stronger effect = lower value 1.02 | S. cerevisiae deletion strains, locus YLR330W, strain CHS5, stronger effect = lower value 0.992 | S. cerevisiae deletion strains, locus YLR342W, strain FKS1 (second series), stronger effect = lower value 1 | S. cerevisiae deletion strains, locus YLR342W, strain FKS1, stronger effect = lower value 1.02 | S. cerevisiae deletion strains, locus YLR357W, strain rsc2, stronger effect = lower value 1.08 | S. cerevisiae deletion strains, locus YLR370C, strain arc18, stronger effect = lower value 1.01 | S. cerevisiae deletion strains, locus YLR371W, strain rom2, stronger effect = lower value 0.988 | S. cerevisiae deletion strains, locus YLR384C, strain iki3, stronger effect = lower value 1 | S. cerevisiae deletion strains, locus YLR418C, strain cdc73, stronger effect = lower value 1.01 | S. cerevisiae deletion strains, locus YML016C, strain PPZ1, stronger effect = lower value 1 | S. cerevisiae deletion strains, locus YML032C, strain rad52, stronger effect = lower value 1 | S. cerevisiae deletion strains, locus YML120C, strain ndi1, stronger effect = lower value 0.986 | S. cerevisiae deletion strains, locus YML124C, strain tub3, stronger effect = lower value 0.989 | S. cerevisiae deletion strains, locus YMR058W, strain fet3, stronger effect = lower value 0.988 | S. cerevisiae deletion strains, locus YMR078C, strain ctf18, stronger effect = lower value 0.973 | S. cerevisiae deletion strains, locus YMR125W, strain sto1, stronger effect = lower value 1.07 | S. cerevisiae deletion strains, locus YMR129W, stronger effect = lower value 1.01 | S. cerevisiae deletion strains, locus YMR205C, strain PFK2, stronger effect = lower value 1.01 | S. cerevisiae deletion strains, locus YMR223W, strain ubp8, stronger effect = lower value 0.949 | S. cerevisiae deletion strains, locus YMR231W, strain pep5, stronger effect = lower value 1.02 | S. cerevisiae deletion strains, locus YMR263W, strain SAP30, stronger effect = lower value 0.999 | S. cerevisiae deletion strains, locus YMR307W, strain GAS1, stronger effect = lower value 1.08 | S. cerevisiae deletion strains, locus YNL067W, strain RPL9B, stronger effect = lower value 0.996 | S. cerevisiae deletion strains, locus YNL071W, strain lat1, stronger effect = lower value 1 | S. cerevisiae deletion strains, locus YNL183C, strain NPR1, stronger effect = lower value 0.966 | S. cerevisiae deletion strains, locus YNL209W, strain ssb2, stronger effect = lower value 1.03 | S. cerevisiae deletion strains, locus YNL233W, strain BNI4, stronger effect = lower value 1 | S. cerevisiae deletion strains, locus YNL248C, strain rpa49, stronger effect = lower value 1.05 | S. cerevisiae deletion strains, locus YNL250W, strain rad50, stronger effect = lower value 0.974 | S. cerevisiae deletion strains, locus YNL271C, strain bni1, stronger effect = lower value 0.979 | S. cerevisiae deletion strains, locus YNL298W, strain CLA4, stronger effect = lower value 0.989 | S. cerevisiae deletion strains, locus YNL307C, strain MCK1, stronger effect = lower value 0.988 | S. cerevisiae deletion strains, locus YNL322C, strain KRE1 (second series), stronger effect = lower value 1.02 | S. cerevisiae deletion strains, locus YNL322C, strain KRE1, stronger effect = lower value 0.994 | S. cerevisiae deletion strains, locus YNR049C, strain mso1, stronger effect = lower value 1 | S. cerevisiae deletion strains, locus YNR052C, strain pop2, stronger effect = lower value 0.979 | S. cerevisiae deletion strains, locus YOL006C, strain TOP1, stronger effect = lower value 1.01 | S. cerevisiae deletion strains, locus YOL012C, strain htz1 0.693 | S. cerevisiae deletion strains, locus YOL147C, strain pex11, stronger effect = lower value 0.982 | S. cerevisiae deletion strains, locus YOR001W, strain rrp6, stronger effect = lower value 1 | S. cerevisiae deletion strains, locus YOR061W, strain CKA2, stronger effect = lower value 0.993 | S. cerevisiae deletion strains, locus YOR069W, strain VPS5, stronger effect = lower value 0.998 | S. cerevisiae deletion strains, locus YOR070C, strain gyp1, stronger effect = lower value 1.01 | S. cerevisiae deletion strains, locus YOR080W, strain dia2, stronger effect = lower value 1 | S. cerevisiae deletion strains, locus YOR083W, strain WHI5, stronger effect = lower value 0.983 | S. cerevisiae deletion strains, locus YOR106W, strain vam3, stronger effect = lower value 1.03 | S. cerevisiae deletion strains, locus YOR136W, strain idh2, stronger effect = lower value 0.99 | S. cerevisiae deletion strains, locus YOR144C, strain elg1, stronger effect = lower value 1 | S. cerevisiae deletion strains, locus YOR184W, strain ser1, stronger effect = lower value 0.996 | S. cerevisiae deletion strains, locus YOR231W, strain MKK1, stronger effect = lower value 1 | S. cerevisiae deletion strains, locus YOR265W, strain rbl2, stronger effect = lower value 1.01 | S. cerevisiae deletion strains, locus YOR270C, strain vph1, stronger effect = lower value 1.09 | S. cerevisiae deletion strains, locus YOR290C, strain snf2, stronger effect = lower value 1.04 | S. cerevisiae deletion strains, locus YOR316C, strain cot1, stronger effect = lower value 0.982 | S. cerevisiae deletion strains, locus YPL051W, strain arl3, stronger effect = lower value 1.01 | S. cerevisiae deletion strains, locus YPL055C, strain LGE1, stronger effect = lower value 0.992 | S. cerevisiae deletion strains, locus YPL078C, strain atp4, stronger effect = lower value 0.997 | S. cerevisiae deletion strains, locus YPL106C, strain sse1, stronger effect = lower value 1.01 | S. cerevisiae deletion strains, locus YPL240C, strain hsp82, stronger effect = lower value 1.01 | S. cerevisiae deletion strains, locus YPL241C, strain CIN2, stronger effect = lower value 0.994 | S. cerevisiae deletion strains, locus YPL256C, strain CLN2, stronger effect = lower value 1.04 | S. cerevisiae deletion strains, locus YPR119W, strain clb2, stronger effect = lower value 0.977 | S. cerevisiae deletion strains, locus YPR141C, strain kar3, stronger effect = lower value 0.98 | S. cerevisiae deletion strains, locus YPR163C, strain tif3, stronger effect = lower value 0.974 | S. cerevisiae deletion strains, locus YPR167C, strain met16, stronger effect = lower value 0.988 | S. cerevisiae deletion strains, strain wtn01, stronger effect = lower value 0.978 | S. cerevisiae strains, strain wild type, stronger effect = lower value 1
